Pf growth 96h = Primary qHTS for delayed death inhibitors of the malarial parasite plastid, 96 hour incubation. P. falciparum luciferase reporter growth, 96 h. Potency, µM (series often up to 28.7 µM), for inactives: top-dose activity change, negative = inhibition, hits mostly inhibitors. 320,000 compounds, 6.9% hits; active means well fitted inhibition curve with a large enough effect; inconclusive means small, poorly fitted or top-dose-only effect, or another doubt; inactive means no such curve, though single readings can be large or run the other way; further: on the % scale 0 is the no-effect control and ±100 the full control effect
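Readout is luminescence from an integrated firefly luciferase in P. falciparum. Red cells, 2% hematocrit and 0.05% parasitemia final, were cultured with compound through two parasite generations (96 hours) at 37 C, 5% CO2.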
RE007 growth inh = qHTS Assay for Inhibitors of the HIV-1 protein Vpr. S. pombe RE007 Vpr strain, BacTiter-Glo ATP luminescence, 24 h. Potency, µM (highest dose often 92.2 µM), inactives show top-dose activity change, negative = less growth, hits mostly inhibitors. 360,000 compounds, 0.21% hits. AID 651644, 2012; active means well fitted falling curve with a large enough effect; inconclusive means small, poorly fitted or top-dose-only effect; inactive means no such curve, though single readings can be large or run the other way; further: on the % scale 0 is the no-effect control and ±100 the full control effect; nearly all actives have a fitted effect of over 50% in size
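Fission yeast RE007 carrying one integrated HIV-1 vpr copy, seeded at OD 0.01 in PMG+AL medium with 23 nL pinned compound. Grown 24 h at 30 degrees; viability read by BacTiter-Glo luminescence after 5 min.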
Pf growth 48h = Primary qHTS for delayed death inhibitors of the malarial parasite plastid, 48 hour incubation; P. falciparum luciferase growth in erythrocytes, 48 h; Potency, µM (series often up to 28.7 µM), for inactives: at the top dose activity change, negative = inhibition, hits mostly inhibitors; 310,000 compounds, 5.9% hits; active means well fitted inhibition curve with a large enough effect; inconclusive means small, poorly fitted or top-dose-only effect, or another doubt; inactive means no such curve, though single readings can be large or run the other way; further: on the % scale 0 is the no-effect control and ±100 the full control effect
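Luciferase-expressing P. falciparum in infected erythrocytes (2% hematocrit, 0.1% parasitemia final) in RPMI 1640/0.5% Albumax were exposed to compound for 48 hours at 37 C, 5% CO2; growth read as luminescence.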
NS1 function inh = qHTS Assay for Inhibitors of Influenza NS1 Protein Function; Potency, µM (doses to about 46.1 µM), without a hit: at the top dose activity, positive = more growth; 270,000 compounds, 0.4% hits; further: actives are rising curves; nearly all actives have a fitted effect of over 50% in size
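Compounds were scored for reversing the slow growth caused by influenza A NS1 in S. cerevisiae, measured by optical density at 600 nm. Assay medium contained 2% galactose at pH 6.0; NS1-free yeast of the same strain were the positive control.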
SARS PLpro yeast = qHTS of Yeast-based Assay for SARS-CoV PLP; AID 485353, 2010; Potency, µM (titrated, usually from 32.9 µM), without a hit: at the highest dose activity, positive = growth rescue, most hits filed as activators; S. cerevisiae expressing SARS-CoV PLpro, growth rescue; 330,000 compounds, 0.19% hits; further: 0% is about no effect; nearly all actives have a fitted effect of over 55% in size
Active calls of the source: *. Hits are enriched below; roughly 9.5% of the tested compounds scored in any of these assays. Unless noted, the call rests on the fitted dose curve. Potency means the concentration at half of the fitted maximal effect.

What do the screens show for `CCC1(CC(C)C)SC(N)=NC1=O` (stereo unspecified)?
RE007 growth inh: 9.0%

How did O=C(CSc1nnc(-c2ccc(F)cc2)o1)Nc1ccc(S(=O)(=O)N2CCCCCC2)cc1 do in these assays?
Pf growth 96h: -12.5%; RE007 growth inh: 9.7%; Pf growth 48h: 9.28µM*; NS1 function inh: 4.3%; SARS PLpro yeast: -4.0%

How did CCN(CC)CCN(Cc1cc2cc3c(cc2[nH]c1=O)OCO3)C(=S)NCCCOC do in these assays?
Pf growth 96h: 13.1µM*; RE007 growth inh: 0.1%; Pf growth 48h: -6.1%; NS1 function inh: -13.5%; SARS PLpro yeast: 3.1%

How did CC1CCCN(Cc2c(O)ccc3c(=O)c(-c4ccc(Cl)cc4)coc23)C1 (stereo unspecified) do in these assays?
Pf growth 96h: -10.1%; RE007 growth inh: -5.7%; Pf growth 48h: 1.04µM*; NS1 function inh: 1.6%; SARS PLpro yeast: 1.5%

Results for O=C(Nc1cnn(Cc2ccccc2)c1)c1cc2nc(-c3ccco3)cc(C(F)(F)F)n2n1 ?
Pf growth 96h: 11.7µM*; RE007 growth inh: -1.2%; Pf growth 48h: inconclusive; NS1 function inh: -21.2%; SARS PLpro yeast: 7.5%

Results for COc1cc(C(=O)/C=C/c2cccnc2)c([N+](=O)[O-])cc1OC ?
Pf growth 96h: inconclusive; RE007 growth inh: -20.7%; Pf growth 48h: 2.94µM*; SARS PLpro yeast: 3.8%

How did CCc1ccc(O)c(CNCCNCc2cc(CC)ccc2O)c1 do in these assays?
Pf growth 96h: 5.86µM*; RE007 growth inh: -2.5%; Pf growth 48h: 6.57µM*; SARS PLpro yeast: 4.2%

Results for CCOC(=O)Cc1csc(NC(=O)Nc2cccc(OC)c2)n1 ?
Pf growth 96h: 10.4µM*; RE007 growth inh: 4.7%; Pf growth 48h: inconclusive; NS1 function inh: 5.0%; SARS PLpro yeast: -0.3%

What do the screens show for `CCCCn1c(SCC(=O)c2c(N)n(C3CC3)c(=O)[nH]c2=O)nc2cc(S(N)(=O)=O)ccc21`?
Pf growth 96h: inconclusive; RE007 growth inh: 16.6%; Pf growth 48h: 14.9%; SARS PLpro yeast: -1.0%

What do the screens show for `C[C@@H](C(=O)Nc1ccc2ccccc2c1)[C@@H]1C[C@@]1(C)[C@@H](NC(=O)OCc1ccccc1)c1ccccc1`?
Pf growth 96h: 7.9%; RE007 growth inh: 10.2%; Pf growth 48h: inconclusive; NS1 function inh: inconclusive; SARS PLpro yeast: -4.5%

What do the screens show for `Cc1ccc(CC2(C)C(=O)Nc3c(Cl)ccc(Cl)c32)cc1` (stereo unspecified)?
RE007 growth inh: -15.2%

Results for COC(=O)CCCC(=O)O ?
NS1 function inh: 2.8%

What do the screens show for `COc1ccc(C(=O)NCc2ccncc2)cc1S(=O)(=O)NCc1ccc(Cl)cc1`?
Pf growth 96h: 10.4µM*; RE007 growth inh: 3.0%; Pf growth 48h: inconclusive; SARS PLpro yeast: -1.4%

Results for CC(C)CCNC(=O)CCS(=O)(=O)c1cccc2nonc12 ?
Pf growth 96h: 11.7µM*; RE007 growth inh: 9.7%; Pf growth 48h: 3.8%; NS1 function inh: 1.7%; SARS PLpro yeast: 3.7%

What do the screens show for `N/C(=N\c1nc2c(c(=O)[nH]1)CCCC2)Nc1ccc(Oc2ccccc2)cc1`?
Pf growth 96h: 8.28µM*; RE007 growth inh: -7.3%; Pf growth 48h: inconclusive; NS1 function inh: inconclusive; SARS PLpro yeast: 0.2%

Results for Cc1ccc(S(=O)(=O)N2[C@@H](c3ccc(Cl)cc3)C(C(=O)O)=CC[C@H]2c2ccc3c(c2)OCO3)cc1 ?
Pf growth 96h: 8.28µM*; RE007 growth inh: 5.3%; Pf growth 48h: 9.28µM*; SARS PLpro yeast: -0.5%

How did CCOc1ccccc1-n1c(N)c(C(N)=O)sc1=S do in these assays?
Pf growth 96h: 1.65µM*; RE007 growth inh: 12.6%; Pf growth 48h: 28.1%; NS1 function inh: 19.7%; SARS PLpro yeast: 0.5%

Bioassay records: PubChem, National Center for Advancing Translational Sciences (NCATS)
